Here are results for 74 molecules from PubChem BioAssay AID1305 (SRMLSC, 2008).

Each structure is given as a SMILES string. Among all 1,200 compounds or so, fewer than 10 were called active. Only a sample is shown. Unmarked numbers belong to inactive results. How the calls were made is not given here.

A short description of the assay: sensitized control strain growth on 5-FOA – S. cerevisiae, OD615, counter-screen for RAM network inhibitor project, dose response (AID 1305).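 Further: plate controls were vehicle for no effect and reference inhibitor for full effect.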 The conditions noted are these: S. cerevisiae efflux-deficient reporter strain, 5-FOA growth OD615, 2 days, hits give high values; at 100 µM unless noted.
For the molecule `CCC(C)(C)c1ccc(Oc2ccc(NC(=O)COC(=O)C3=COCCO3)cc2)cc1`, the max inhibition is 1.41%.
The value for `Cc1ccccc1CSCCNC(=O)c1ccc(N(C)S(=O)(=O)c2ccccc2)cc1` was 3.2%; that for `Fc1ccc(-n2c(Cc3ccccc3)nnc2SCc2nc(-c3ccc(Cl)cc3)no2)cc1` was 1.1% [setting not given].
With `COCCN(C(=O)C(C)C)c1nnc(-c2ccc(C(C)(C)C)cc2)s1` the figure was 1.87% [at 50 µM]; with `COc1ccc(/C=C(\NC(=O)c2ccc(OCC(C)C)cc2)C(=O)OCc2ccco2)cc1`, 3.48%.
With `O=C(COC(=O)/C(=C/c1cccs1)c1cccs1)NCc1ccccc1Cl`, the max inhibition was 1.81% [at 25 µM].
The value for `Cc1c(N=Nc2ccc(N(C)C)cc2)c(=O)n(-c2ccccc2)n1C` was 20%; that for `CN(C)S(=O)(=O)c1cccc(NC(=O)COC(=O)C2(c3ccccc3F)CCCC2)c1` was 1.8% [at 50 µM]; that for `CCOC(=O)c1sc2nc(CSCC(=O)OCc3ccc(C(=O)OC)o3)[nH]c(=O)c2c1C` was 2.47% [at 50 µM].
For the molecule `CCN=C1S/C(=C\c2cc(Br)ccc2OCC(=O)OCC)C(=O)N1CC`, the max inhibition is 3.82% [at 50 µM].
The value for `Cc1cccc(-n2c(SCC(=O)Nc3cccc(S(=O)(=O)NC4=NCCCCC4)c3)nc3ccccc3c2=O)c1C` was 2.12% [setting not given].
The value for `c1ccc(-c2csc(N3CCc4ccccc4C3)n2)cc1` was 4.47%; that for `O=C(COC(=O)/C=C/c1nc2ccccc2s1)Nc1ccccc1Oc1ccccc1` was 1.95% [at 1.563 µM]; that for `O=C(OCc1ccc(Br)cc1)c1cccc(-c2nnc(-c3ccccc3)o2)c1` was 3.97% [at 50 µM].
`CC(=O)c1c(Nc2ccccc2)sc(C(=O)c2ccccc2)c1C`: the max inhibition is 4.16% [at 50 µM].
Turning to `CCCSc1nc(NCc2ccco2)c2c3c(sc2n1)COC(C)(CC)C3` (centres undefined), the max inhibition was 4.05% [at 50 µM].
The value for `Cc1ccc(NC2=C(Cl)C(=O)OC2OC(=O)c2ccccc2C)cc1` (centres undefined) was 1.91% [at 50 µM]; that for `Cc1cc(C)cc(NC(=O)CSCc2cnn(-c3ccccc3)c2-n2cccc2)c1` was 6.62%; that for `COC(=O)CCCCCN1C(=O)NC(c2ccc(-c3ccccc3)cc2)C(C(=O)OCc2ccccc2)=C1C` (centres undefined) was 4.42% [at 25 µM].
With `O=C(NCc1ccccc1)C1=C[C@@H](c2ccc(C(F)(F)F)cc2)C[C@@H](OCc2ccc(CO)cc2)O1`, the max inhibition was 3.48%.
With `Cc1ccc(N=Nc2c(C)[nH]n(-c3ccccc3)c2=O)cc1` the figure was 1.87% [at 50 µM]; with `COC(=O)c1sccc1NC(=O)c1csc2c1CCCC2`, 4.49% [at 25 µM].
The value for `CC(O)C(NS(=O)(=O)c1ccc(Cl)cc1)C(=O)OCc1cc([N+](=O)[O-])cc2c1OCOC2` (centres undefined) was 1.67%.
With `COc1ccc(Cl)cc1NC(=O)NC(C)C(C)(C)C` (centres undefined) the figure was 1.97% [setting not given]; with `CCOC(=O)CC(=O)CSc1nc(-c2ccccc2)cc(-c2ccc(Cl)cc2)c1C#N`, 1.73% [setting not given]; with `C=CCOC(=O)C1=C(C)NC(SCC(=O)OCC)=C(C#N)C1c1ccc(C)cc1` (centres undefined), 4.12%.
Take `CCCCn1ccnc1C(=O)c1cccc(S(=O)(=O)N2c3ccccc3CC2C)c1` (centres undefined): the max inhibition is 3.37%.
With `CN(c1ccccc1)c1ccc(/C=c2\s/c(=C(/C#N)C(=O)C(C)(C)C)n(Cc3ccco3)c2=O)cc1` the figure was 4.2% [at 25 µM].
The value for `N/C(Cc1ccc([N+](=O)[O-])cc1)=N\OC(=O)COc1ccc2ccccc2c1` was 1.6%.
The value for `COc1ccc(/C(C)=N/Nc2cc(C(F)(F)F)ccc2Cl)c(OC)c1` was 2.82%; that for `Cc1cc2ccccc2n1CCNC(=O)COc1ccc2ccccc2c1` was 4.22%.
Turning to `N#C/C(=C\C1=C(N2CCOCC2)C(=C\c2ccccc2)/CC1)C(=O)Nc1ccccc1F`, the max inhibition is 1.39% [setting not given].
Regarding `COc1ccc(O[C@H]2C=C[C@@H](c3ccccc3)O[C@@H]2CO/N=C/C[C@@H]2C=C[C@H](OC(C)=O)[C@@H](COC(C)=O)O2)cc1`, the max inhibition was 1.15% [setting not given].
The value for `O=C(COC(=O)CCCNC(=O)c1ccc(Cl)cc1)Nc1cc(Cl)ccc1Cl` was 3.65%; that for `COc1c(Br)cc2c(C)c(C(=O)N3CCOCC3)oc2c1Br` was 1.57% [setting not given]; that for `CCC1C/C(=C/c2cccs2)C(=O)/C(=C/c2cccs2)C1` (centres undefined) was 6.29%.
For `CCc1nc(Nc2ccc3nccnc3c2)c2oc3ccccc3c2n1`, the max inhibition is 13.2%.
With `Oc1c(Cl)cc(Cl)c(Cl)c1Cc1c(O)c(Cl)cc(Cl)c1Cl` the figure was 0.89% [setting not given].
`O=C(CCC(=O)OCc1cccc(C(=O)Oc2ccccc2)c1)Nc1cccc2ccccc12`: the max inhibition was 2.95% [at 12.5 µM].
With `O=C1/C(=C/c2ccc3c(c2)OCO3)CCC/C1=C\c1ccc2c(c1)OCO2` the figure was 4.85% [at 50 µM].
The value for `CCOC(=O)CSC1=C(C#N)C(c2ccco2)C(C(=O)OCc2ccccc2)=C(C)N1` (centres undefined) was 1.67%; that for `Cc1ccc(S(=O)(=O)c2c(N)n(C)c3nc4ccccc4nc23)cc1` was 4.57%; that for `CCC(C(=O)OCC(=O)Nc1c(Cl)cc(Cl)cc1Cl)c1ccccc1` (centres undefined) was 2.14% [setting not given].
Consider `C=CCO/N=C(\C)c1c(O)c(C)c(-c2ccccc2)n(-c2ccccc2)c1=O`, for which the max inhibition was 3.26%.
With `COc1ccc2c(c1)CCc1c(C(=O)N3CCc4ccccc4C3)noc1-2` the figure was 1.6% [setting not given].
With `CCOc1ccc(CN(Cc2ccco2)C(c2cccs2)c2nnnn2C(C)(C)C)cc1` (centres undefined), the max inhibition is 4.45%.
On to `Cc1ccc(C(=O)/C=C/c2c(C)nn(-c3ccccc3)c2Cl)cc1`, for which the max inhibition was 7.53%.
The value for `CCCCC(C(=O)OCC(=O)c1ccc(OC)cc1)N1C(=O)c2ccccc2C1=O` (centres undefined) was 4.61%; that for `COc1ccc(C2C=C(c3ccc(Br)cc3)Nc3nc(NS(C)(=O)=O)nn32)cc1` (centres undefined) was 3.37%; that for `CCCNC(=O)OC[C@H]1O[C@H](CCO/N=C/[C@@H](NS(=O)(=O)c2ccc(C)cc2)[C@H](C)/C=C/CC(=O)OC)C=C[C@@H]1Oc1ccc(OC)cc1` was 1.46% [at 50 µM].
The value for `Fc1ccc(CSc2nnc(-c3cc4c(s3)-c3ccccc3CC4)o2)cc1` was 4.57%.
With `O=C(CSc1nc(-c2ccccc2)cs1)Nc1cccc([N+](=O)[O-])c1`, the max inhibition is 3.34%.
With `COc1ccc(OC)c(C2C3=C(N=c4s/c(=C\c5cccc(O)c5)c(=O)n42)c2ccccc2CC3)c1` (centres undefined), the max inhibition is 2.51% [setting not given].
The value for `CCCC(C(=O)n1nc(C)cc1C)C(NS(=O)(=O)c1ccc(C)cc1)c1ccccc1` (centres undefined) was 2.29% [at 1.563 µM]; that for `O=C(NCc1ccccc1)[C@H]1C[C@@H]1[C@H](NP(=O)(c1ccccc1)c1ccccc1)c1ccccc1` was 2.82%.
With `COC(=O)c1ccc(C2C(Oc3ccccc3C)C(=O)N2CCc2ccc(OC)c(OC)c2)cc1` (centres undefined) the figure was 3.17%; with `CC1CCN(C(=S)c2ccc(-c3ccc(Cl)cc3Cl)o2)CC1`, 4.91%; with `COc1ccc(/C=C/C(=O)OCC(=O)Nc2cccc(Oc3ccccc3)c2)c(OC)c1`, 3.76%.
Regarding `COc1ccc(C)cc1NC(=O)C(Sc1ccccc1)c1ccccc1` (centres undefined), the max inhibition was 4.82%.
On to `NS(=O)(=O)c1ccc(NC(=S)NC(=O)c2cccc(Br)c2)cc1`, for which the max inhibition was 2.4% [at 1.563 µM].
Take `COc1ccc(C(=O)NC(=S)Nc2ccc(N3CCCC3)cc2)cc1OC`: the max inhibition was 1.3% [setting not given].
For `C=CCc1ccccc1OCC(=O)N/N=C/c1ccccc1OCC`, the max inhibition was 1.41%.
Consider `Clc1ccccc1CSc1nnc(-c2ccco2)c(-c2ccco2)n1`, for which the max inhibition is 7.87%.
The value for `O=C(NCc1ccccc1)C1=C[C@@H](C2CCCCC2)C[C@@H](OCc2ccc(CO)cc2)O1` was 5.02%.
As to `CCOC(=O)c1c(C)nc2c(c1C)c(=O)oc1ccccc12`, the max inhibition was 1.3% [at 25 µM].
With `Cc1cccc(N2CCN(C(=O)c3cnn4c(C(F)F)cc(-c5ccccc5)nc34)CC2)c1C` the figure was 2.51%; with `Cc1ccc(CCC(=O)Nc2ncc(Cc3cc(Cl)ccc3Cl)s2)o1`, 2.81%.
With `O=C(CSCc1ccc(Br)cc1)Nc1ccc(S(=O)(=O)N2CCCCCC2)cc1`, the max inhibition is 2.51%.
With `COC(=O)CCSc1cc([N+](=O)[O-])cc2c1c(C1OCCS1)nn2-c1ccccc1` (centres undefined) the figure was 4.89% [at 12.5 µM].
The value for `COc1ccc(OCCCn2cccc2/C=C2/C(=N)N3OC(C)=CC3=NC2=O)cc1` was 3.93%.
Take `O=[N+]([O-])c1ccc2oc(-c3cccc(O)c3)nc2c1`: the max inhibition is 5.09% [at 25 µM].
With `CC(C)=CCCC1(C)C=Cc2c(ccc3c2[nH]c2cc(O)c(C)cc23)O1` (centres undefined) the figure was 2.74%.
As for `Cc1ccc(C(=O)c2c(NC(=O)c3ccccc3)sc(C)c2C)cc1`, the max inhibition was 2.97% [setting not given].
Turning to `CSc1ccccc1-c1nnc(-c2ccc(Cl)cc2)o1`, the max inhibition was 2.32% [at 50 µM].
